# Assay results reported in PubChem BioAssay (NCI).
# This is part of a sample that, as a whole, favours compounds with a hit. Of some 79,000 tested, about 15% had one in any assay. Activity calls are given as the source filed them. Rule as the data show it: active = growth inhibition above about 70%; inactive = the rest.
# Assay: NCI Yeast Anticancer Drug Screen. Data for the wt2 strain (AID 169);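 also: 0% = growth of vehicle-treated yeast cultures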
# Settings: S. cerevisiae wt2 strain growth inhibition; at 100.0 µM; stronger effect = higher value
# Procedure, shortened: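 Against vehicle-treated controls, the growth of yeast exposed to each compound was compared, and the inhibition was recorded.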
row,SMILES,growth inhibition
1,O=P(NC1CCCCC1)(OCc1ccccc1)OCc1ccccc1,8% (inactive)
2,COc1oc(C(=O)NC2CCCCC2)c(-c2ccc(Cl)cc2)c1S(=O)(=O)c1ccccc1,82% (active)
3,C[Si](C)(C)/C=C/CCNC(C#N)c1ccccc1 (centres undefined),95% (active)
4,CCOc1ccc(NC(=O)C2=C(C)NC(C)=C(C(=O)Nc3ccc(OCC)cc3)C2c2cccc([N+](=O)[O-])c2)cc1,87% (active)
5,CN(C)CCOC1(Cc2ccc(F)cc2)CCC(C(C)(C)C)CC1 (centres undefined),99% (active)
6,CC1(C)CC(=O)C(/C=N/c2nc(-c3ccccc3)cs2)=C(O)C1,82% (active)
7,CC(=O)Nc1ccc2c(c1)Cc1cc(N=C3C=CC(=O)O3)ccc1-2,95% (active)
8,O=C1C=C(Cl)C(=O)C(c2ccc(Cl)cc2)=C1,96% (active)
9,CNCCCNc1c2ccccc2nc2cccc([N+](=O)[O-])c12,99% (active)
10,CCCCCCCCCCCC(O)S(=O)(=O)O (centres undefined),98% (active)
11,CC(C)OC(=O)c1ccc(CCc2cc(O)c(Br)cc2O)cc1,95% (active)
12,CCc1cc(O)c(Cl)c(C)c1Cl,90% (active)
13,C(=Nc1ccc(-c2cc(-c3ccccc3)nc3ccc4ccccc4c23)cc1)c1ccccc1,81% (active)
14,CSc1nc(C)c(CCOC(C)=O)c(N=P(c2ccccc2)(c2ccccc2)c2ccccc2)n1,92% (active)
15,CS(=O)(=O)SCc1ccc([N+](=O)[O-])cc1,97% (active)
16,COC1=C(OC)C(=O)C(Sc2ccc3ccccc3c2)=CC1=O,94% (active)
17,COc1nc2c(c(=O)n1C)N=C(c1ccccc1)[C@H](C(CC(=O)c1ccccc1)c1ccccc1)C(c1ccccc1)N2 (some centres undefined),46% (inactive)
18,Nc1cc(N)c(N=Nc2cccc3c(S(=O)(=O)O)cccc23)cc1N=Nc1cc([N+](=O)[O-])ccc1O,47% (inactive)

row,SMILES,growth inhibition
1,Nc1ccc(F)cc1S,98% (active)
2,Brc1ccccc1-c1ncc(-c2ccccc2)o1,43% (inactive)
3,COc1cc(C2SCC(=O)N2c2ccc(-c3ccc(-n4c(-c5ccccc5)nc5ccccc5c4=O)cc3)cc2)ccc1O (centres undefined),4% (inactive)
4,Nc1ncnc2c1ncn2C1OC(CO)CC1O (centres undefined),91% (active)
5,COc1cc(CSc2ccc(O)cc2)cc(O)c1O,1% (inactive)
6,CCOC(=O)C1N=[N+](c2ccccc2)C(=O)/C1=C\n1c(=S)[nH]c2ccc([N+](=O)[O-])cc21 (centres undefined),3% (inactive)
7,CNC(=O)OCc1c(COC(=O)NC)c2n(c1C)-c1ccc(OC)cc1CCC2,98% (active)
8,O=C(NNc1ccccc1)c1ccc(Cl)c(Cl)c1,37% (inactive)
9,Cc1ccc(CC2(OCCN(C)C)CCC(C(C)(C)C)CC2)cc1 (centres undefined),99% (active)
10,C[C@]12CC[C@H](O)CC1=CC[C@@H]1C2CC[C@]2(C)C(=O)NC(=O)CC12 (some centres undefined),97% (active)
11,CCCC/C=C/C(C)(C(=O)OCC)C(=O)OCC,14% (inactive)
12,CCc1c(Cl)c(C)cc(O)c1Cl,92% (active)
13,CCCC(=O)Oc1ccc(/C=N/NC(N)=S)nc1,10% (inactive)
14,CCc1nc2ccc(NCCN(C)C)c3c(=O)c4ccccc4n1c23,5% (inactive)
15,COc1c(O)c(C=O)c(Br)c(C=O)c1O,89% (active)
16,Cc1ccc(Cl)cc1NC(=O)OCCN(C)C(=O)Nc1cc(Cl)ccc1C,6% (inactive)
17,Cc1nc2ccccc2nc1NNc1ccccc1,22% (inactive)

# Assay: NCI Yeast Anticancer Drug Screen. Data for the mlh1 strain (AID 171);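 also: 0% = growth of vehicle-treated control cultures of the same strain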
# Settings: S. cerevisiae mlh1 strain growth inhibition; at 1.2 µM; stronger effect = higher value
# Procedure, shortened: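 Measured: yeast growth. Reference: vehicle-treated controls. Organism: strain with a defined alteration affecting DNA damage repair or cell cycle control, treated with compound.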
row,SMILES,growth inhibition
1,CN(C)c1ccc(C2CC(C)(O)Oc3cc4c(cc32)OCO4)cc1 (centres undefined),-3% (inactive)
2,O=P(NC1CCCCC1)(OCc1ccccc1)OCc1ccccc1,-7% (inactive)
3,C[Si](C)(C)/C=C/CCNC(C#N)c1ccccc1 (centres undefined),-16% (inactive)
4,CCOc1ccc(NC(=O)C2=C(C)NC(C)=C(C(=O)Nc3ccc(OCC)cc3)C2c2cccc([N+](=O)[O-])c2)cc1,-2% (inactive)
5,CN(C)CCOC1(Cc2ccc(F)cc2)CCC(C(C)(C)C)CC1 (centres undefined),2% (inactive)
6,CC1(C)CC(=O)C(/C=N/c2nc(-c3ccccc3)cs2)=C(O)C1,0% (inactive)
7,CC(=O)Nc1ccc2c(c1)Cc1cc(N=C3C=CC(=O)O3)ccc1-2,12% (inactive)
8,O=C1C=C(Cl)C(=O)C(c2ccc(Cl)cc2)=C1,34% (inactive)
9,CNCCCNc1c2ccccc2nc2cccc([N+](=O)[O-])c12,18% (inactive)
10,CCCCCCCCCCCC(O)S(=O)(=O)O (centres undefined),0% (inactive)
11,CC(C)OC(=O)c1ccc(CCc2cc(O)c(Br)cc2O)cc1,55% (inactive)
12,CCc1cc(O)c(Cl)c(C)c1Cl,18% (inactive)
13,C(=Nc1ccc(-c2cc(-c3ccccc3)nc3ccc4ccccc4c23)cc1)c1ccccc1,8% (inactive)
14,CSc1nc(C)c(CCOC(C)=O)c(N=P(c2ccccc2)(c2ccccc2)c2ccccc2)n1,12% (inactive)
15,CS(=O)(=O)SCc1ccc([N+](=O)[O-])cc1,6% (inactive)
16,COC1=C(OC)C(=O)C(Sc2ccc3ccccc3c2)=CC1=O,-39% (inactive)
17,COc1nc2c(c(=O)n1C)N=C(c1ccccc1)[C@H](C(CC(=O)c1ccccc1)c1ccccc1)C(c1ccccc1)N2 (some centres undefined),-53% (inactive)

row,SMILES,growth inhibition
1,Cc1cc(-c2cc(C)c(O)c(C(C)(C)C)c2)cc(C(C)(C)C)c1O,-44% (inactive)
2,Nc1cc(N)c(N=Nc2cccc3c(S(=O)(=O)O)cccc23)cc1N=Nc1cc([N+](=O)[O-])ccc1O,-15% (inactive)
3,Nc1ccc(F)cc1S,-20% (inactive)
4,Brc1ccccc1-c1ncc(-c2ccccc2)o1,-4% (inactive)
5,COc1cc(C2SCC(=O)N2c2ccc(-c3ccc(-n4c(-c5ccccc5)nc5ccccc5c4=O)cc3)cc2)ccc1O (centres undefined),-2% (inactive)
6,COc1cc(CSc2ccc(O)cc2)cc(O)c1O,4% (inactive)
7,CCOC(=O)C1N=[N+](c2ccccc2)C(=O)/C1=C\n1c(=S)[nH]c2ccc([N+](=O)[O-])cc21 (centres undefined),0% (inactive)
8,Cc1ccc(CC2(OCCN(C)C)CCC(C(C)(C)C)CC2)cc1 (centres undefined),3% (inactive)
9,C[C@]12CC[C@H](O)CC1=CC[C@@H]1C2CC[C@]2(C)C(=O)NC(=O)CC12 (some centres undefined),-33% (inactive)
10,CCc1c(Cl)c(C)cc(O)c1Cl,6% (inactive)
11,O=C(/C=C(/c1ccccc1)N1CCCCC1)c1ccccc1,-4% (inactive)
12,CCCC(=O)Oc1ccc(/C=N/NC(N)=S)nc1,-9% (inactive)
13,CCc1nc2ccc(NCCN(C)C)c3c(=O)c4ccccc4n1c23,37% (inactive)
14,Cc1sc2ccc3ccccc3c2[n+]1C,-67% (inactive)
15,COc1c(O)c(C=O)c(Br)c(C=O)c1O,5% (inactive)
16,Cc1ccc(Cl)cc1NC(=O)OCCN(C)C(=O)Nc1cc(Cl)ccc1C,-24% (inactive)
17,Cc1nc2ccccc2nc1NNc1ccccc1,1% (inactive)
